From the supplement of paper PMC6555819

What was measured:
Assay in all cases: PBM binding z-score (relative to random genomic background probes); higher = stronger binding; sequences stand for … in GC…GCGATTGACAGCGTAGAATGAAGG
[1] = tested on: PPARg:RXRa DBDmut IVT, anti-RXR (DBD mutation: RXRa K156A/R161A, NR concentration 270 nM, RXRa partner concentration 90 nM)
How it was run: (§1)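 Binding buffer was PBS pH 7.4 with 2% milk, 0.02% Triton X-100, 1 mM DTT, 0.2 mg/mL BSA and 0.4 mg/ml salmon testes DNA. In it, ligand-free nuclear receptor dimers were incubated 1 h on custom Agilent 4×180K protein-binding microarrays carrying double-stranded probes. Antibodies against each partner (one per run) detected binding, and z-scores were calculated against random background probes after regression normalization of scanned fluorescence.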

[2] = tested on: PPARg:RXRa IVT, anti-PPARg (NR concentration 270 nM, RXRa partner concentration 90 nM)
How it was run: as §1

[3] = tested on: PPARg DBDmut:RXRa IVT, anti-PPARg (DBD mutation: PPARg1 K132A/R137A, NR concentration 270 nM, RXRa partner concentration 90 nM)
How it was run: as §1

[4] = tested on: PPARg DBDmut IVT, anti-PPARg (DBD mutation: PPARg1 K132A/R137A, NR concentration 270 nM)
How it was run: as §1

[5] = tested on: PPARg homodimer (NR concentration 180 nM)
How it was run: as §1

[6] = tested on: PXR homodimer (NR concentration 270 nM)
How it was run: as §1

[7] = tested on: RARa:RXR (NR concentration 270 nM, RXRa partner concentration 90 nM)
How it was run: as §1

[8] = tested on: RARa homodimer (NR concentration 270 nM)
How it was run: as §1

[9] = tested on: RARb:RXRa (NR concentration 270 nM, RXRa partner concentration 90 nM)
How it was run: as §1

[10] = tested on: RARb homodimer (NR concentration 270 nM)
How it was run: as §1

[11] = tested on: RARg:RXRa (NR concentration 270 nM, RXRa partner concentration 90 nM)
How it was run: as §1

[12] = tested on: RARg homodimer (NR concentration 270 nM)
How it was run: as §1

[13] = tested on: RXRa DBDmut IVT, anti-RXR (DBD mutation: RXRa K156A/R161A, NR concentration 90 nM)
How it was run: as §1

[14] = tested on: RXRa homodimer (NR concentration 180 nM)
How it was run: as §1

[15] = tested on: THRa:RXRa (NR concentration 90 nM, RXRa partner concentration 90 nM)
How it was run: as §1

[16] = tested on: THRa homodimer (NR concentration 90 nM)
How it was run: as §1

[17] = tested on: VDR homodimer (NR concentration 270 nM)
How it was run: as §1

Row | Sequence | PBM binding z-score [1] | PBM binding z-score [2] | PBM binding z-score [3] | PBM binding z-score [4] | PBM binding z-score [5] | PBM binding z-score [6] | PBM binding z-score [7] | PBM binding z-score [8] | PBM binding z-score [9] | PBM binding z-score [10] | PBM binding z-score [11] | PBM binding z-score [12] | PBM binding z-score [13] | PBM binding z-score [14] | PBM binding z-score [15] | PBM binding z-score [16] | PBM binding z-score [17]
1 | GCTTACGGGTGAAAGGTTATAGCATGAATAGAAT | 3.24 | 4.67 | 0.644 | 0.4 | 1.72 | 0.0936 | 4.93 | 0.6 | 2.14 | 1.48 | 3.01 | 1.34 | 0.431 | 4.95 | 2.2 | 0.0422 | -0.0188
2 | ATCGAAAGGTCGTCGAGGTGAGTATACACCGTTT | 0.528 | 2.3 | 0.899 | 0.213 | 1.6 | 1.15 | 3.81 | 0.174 | 3.89 | 3.07 | 4.59 | 4.35 | 1.72 | 5.2 | 3.83 | 0.955 | 2.41
3 | AATACAGGGTCGCTAGGCCAGAGTAGGTACGAAT | 0.129 | 1.16 | 0.521 | -0.263 | 0.213 | -0.199 | 0.9 | 0.178 | 1.49 | 0.921 | 1.37 | 1.37 | 0.47 | 1.52 | 1.09 | 0.0627 | 0.727
4 | ACTAGTAGGTCAGCTGAGGTCACACACAATTCGG | 7.68 | 7.77 | 2.63 | 2.31 | 6.08 | 4.54 | 6.25 | 4.07 | 5.01 | 5.47 | 6.45 | 7.1 | 2.43 | 6.29 | – | 5.63 | 5.23
5 | AATACAGGGTCACTGGGCCAGAGTAGGTACGAAT | 4.06 | 5.96 | 1.16 | 2.2 | 3.2 | 0.0493 | 4.88 | 1.05 | 4.3 | 3.72 | 5.73 | 5.37 | 2.35 | 6.2 | 3.59 | 1.3 | 2.73
6 | ATATGTAGGTTACATCCGAGTCATTCAGGCTATG | 6.76 | 7.07 | 4.51 | 3.39 | 0.982 | 0.05 | 0.757 | 0.574 | 0.973 | 0.405 | 0.915 | 1.04 | 0.858 | 1.04 | 0.785 | 0.511 | 0.236
7 | TCTCGGAGGACACGAAAGGTGAGAGCTCGACATC | 1.27 | 0.956 | -0.191 | -0.811 | 0.673 | -0.496 | 1.05 | -0.329 | 2.26 | 2.24 | 1.64 | 1.99 | 0.659 | 0.812 | 2.51 | 0.549 | -0.374
8 | CAAACTAGGTCACCGGGAGGTCAAAGTCCGCATG | 8.47 | 9.02 | 1.69 | 0.534 | 6.45 | 4.09 | 7.76 | 3.15 | 5.16 | 5.88 | 8.67 | 7.68 | 2.07 | 7.06 | 4.94 | 4.06 | 4.85
9 | ATATGTAGGTTACATCGGGGTCATTCAGGCTATG | 7.87 | 7.63 | 3.44 | 3.24 | 3.92 | 10.3 | 7 | 1.93 | 3.25 | 4.16 | 5.65 | 3.14 | 2.56 | 6.42 | 4.32 | 3.16 | 6.17
10 | CAATCTAGGTCACAGAGGTCAAAGTCCGTGCGTA | 9.1 | 9.25 | 7.18 | 5.24 | 7.14 | 11.9 | 7.89 | 3.61 | 5.46 | 5.7 | 7.55 | 7.82 | 3.44 | 8.19 | 4.8 | 3.43 | 7.51
11 | CGTCAACGTTCAACTAAGGTAACGTAAAGCACGC | -0.0681 | 0.225 | 0.181 | -0.155 | 0.349 | -0.0969 | 2.07 | 0.331 | 0.991 | 0.8 | 0.496 | 0.603 | 0.449 | 0.587 | 3.84 | 1.68 | 0.137
12 | ATACCAAGGTGATCGTGAGTTCGTTGATACTAAC | 0.668 | 0.994 | -0.0501 | 0.822 | 0.422 | 3.19 | 0.619 | 0.465 | 0.462 | 0.465 | 0.682 | 0.338 | 1.2 | 0.456 | 1.58 | 0.74 | 4.63
13 | CCTTACGGGTCACTCTAGGTTATAGCATCGGAGT | 3.21 | 3.69 | 0.202 | -0.339 | 1.82 | 0.568 | 3.43 | 0.346 | 3.68 | 3.22 | 4.35 | 4.38 | 2 | 4.27 | 4.93 | 0.527 | 1.39
14 | CCTAGTTGGTCAGGAGGTCACATACCGGATATGA | 1.64 | 3.39 | 0.476 | 0.388 | 2.7 | 1.16 | 3.9 | 2.01 | 3.37 | 4.17 | 4.57 | 3.85 | 0.947 | 3.92 | 3.32 | 2.13 | 2.4
15 | GCTTCCGGGTCAAAGGTTATAGCATGAATAGAAT | 6.02 | 6.82 | 2.92 | 1.77 | 4.67 | 0.927 | 8.48 | 0.795 | 4.45 | 2.99 | 6.81 | 4.53 | 2.8 | 9.29 | 4.61 | 1.46 | 2.25
16 | AGAATGAGGTTATACGTAGGTCAGGGAAGAAAGT | 3.82 | 2.92 | 1.18 | 0.81 | 3.44 | 0.992 | 4.71 | 0.747 | 3.19 | 3.18 | 6.03 | 2.35 | 1.74 | 3.96 | 3.74 | 1.44 | 1.87
